Reference: PubChem BioAssay AID1159580 (chemical genetic matrix, 2015)
Where “and” joins values, the source holds several entries; their conditions need not be identical. Equal values may be shown once. In all, about 5,500 compounds went through this assay and about 2,000 (36%) were called active. About 18% were inconclusive and are not listed. No stated cut-off is given here; in the data, active means normalized growth mostly below about 0.91 (no sharp cut-off); inconclusive means no clear call, values can overlap the other calls; inactive means mostly above about 0.92. This is one part of the list.

Experiment: chemical genetic growth profiling, strain panel (AID 1159580);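 further: tested at 20 µM; growth read once vehicle control cultures reached saturation at 30 °C; 1 = growth at the plate median or of vehicle wells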
Conditions: growth OD

Measured: normalized growth

Cn1cnc2c1c(=O)[nH]c(=O)n2C
inactive: S. cerevisiae deletion strains, locus YJR075W, strain HOC1, stronger effect = lower value 1.03 | S. cerevisiae deletion strains, locus YKL009W, strain mrt4, stronger effect = lower value 0.989 | S. cerevisiae deletion strains, locus YKL068W, stronger effect = lower value 1.01 | S. cerevisiae deletion strains, locus YKL085W, strain MDH1 (second series), stronger effect = lower value 1.01 | S. cerevisiae deletion strains, locus YKL085W, strain MDH1, stronger effect = lower value 1.01 | S. cerevisiae deletion strains, locus YKL160W, strain elf1, stronger effect = lower value 0.995 | S. cerevisiae deletion strains, locus YKL190W, strain CNB1, stronger effect = lower value 1.01 | S. cerevisiae deletion strains, locus YKR001C, strain vps1, stronger effect = lower value 1 | S. cerevisiae deletion strains, locus YKR026C, strain gcn3, stronger effect = lower value 0.961 | S. cerevisiae deletion strains, locus YKR091W, strain srl3, stronger effect = lower value 0.964 | S. cerevisiae deletion strains, locus YLL001W, strain dnm1, stronger effect = lower value 0.994 | S. cerevisiae deletion strains, locus YLL026W, stronger effect = lower value 0.996 | S. cerevisiae deletion strains, locus YLL041C, strain sdh2, stronger effect = lower value 1.01 | S. cerevisiae deletion strains, locus YLR027C, strain aat2, stronger effect = lower value 0.987 | S. cerevisiae deletion strains, locus YLR039C, strain RIC1, stronger effect = lower value 1.02 | S. cerevisiae deletion strains, locus YLR058C, strain SHM2, stronger effect = lower value 1.01 | S. cerevisiae deletion strains, locus YLR102C, strain apc9, stronger effect = lower value 1.01 | S. cerevisiae deletion strains, locus YLR113W, strain HOG1, stronger effect = lower value 0.973 | S. cerevisiae deletion strains, locus YLR221C, strain rsa3, stronger effect = lower value 0.976 | S. cerevisiae deletion strains, locus YLR258W, strain gsy2, stronger effect = lower value 1 | S. cerevisiae deletion strains, locus YLR262C, strain YPT6 (second series), stronger effect = lower value 0.978 | S. cerevisiae deletion strains, locus YLR262C, strain YPT6, stronger effect = lower value 1.04 | S. cerevisiae deletion strains, locus YLR268W, strain sec22, stronger effect = lower value 1.04 | S. cerevisiae deletion strains, locus YLR320W, strain mms22, stronger effect = lower value 1 | S. cerevisiae deletion strains, locus YLR330W, strain CHS5, stronger effect = lower value 1.01 | S. cerevisiae deletion strains, locus YLR342W, strain FKS1 (second series), stronger effect = lower value 1.01 | S. cerevisiae deletion strains, locus YLR342W, strain FKS1, stronger effect = lower value 0.978 | S. cerevisiae deletion strains, locus YLR357W, strain rsc2, stronger effect = lower value 1 | S. cerevisiae deletion strains, locus YLR370C, strain arc18, stronger effect = lower value 0.97 | S. cerevisiae deletion strains, locus YLR371W, strain rom2, stronger effect = lower value 1.03 | S. cerevisiae deletion strains, locus YLR384C, strain iki3, stronger effect = lower value 0.994 | S. cerevisiae deletion strains, locus YLR418C, strain cdc73, stronger effect = lower value 0.99 | S. cerevisiae deletion strains, locus YML016C, strain PPZ1, stronger effect = lower value 1.01 | S. cerevisiae deletion strains, locus YML032C, strain rad52, stronger effect = lower value 1.03 | S. cerevisiae deletion strains, locus YML120C, strain ndi1, stronger effect = lower value 0.959 | S. cerevisiae deletion strains, locus YML124C, strain tub3, stronger effect = lower value 1.01 | S. cerevisiae deletion strains, locus YMR058W, strain fet3, stronger effect = lower value 0.97 | S. cerevisiae deletion strains, locus YMR078C, strain ctf18, stronger effect = lower value 1.01 | S. cerevisiae deletion strains, locus YMR125W, strain sto1, stronger effect = lower value 0.978 | S. cerevisiae deletion strains, locus YMR129W, stronger effect = lower value 0.979 | S. cerevisiae deletion strains, locus YMR205C, strain PFK2, stronger effect = lower value 0.979 | S. cerevisiae deletion strains, locus YMR223W, strain ubp8, stronger effect = lower value 1 | S. cerevisiae deletion strains, locus YMR231W, strain pep5, stronger effect = lower value 1 | S. cerevisiae deletion strains, locus YMR263W, strain SAP30, stronger effect = lower value 1.01 and 0.995 | S. cerevisiae deletion strains, locus YMR307W, strain GAS1, stronger effect = lower value 0.981 and 0.999 | S. cerevisiae deletion strains, locus YNL067W, strain RPL9B, stronger effect = lower value 1.02 | S. cerevisiae deletion strains, locus YNL071W, strain lat1, stronger effect = lower value 0.983 | S. cerevisiae deletion strains, locus YNL128W, strain TEP1, stronger effect = lower value 1.02 and 1.01 | S. cerevisiae deletion strains, locus YNL153C, strain GIM3, stronger effect = lower value 1.01 | S. cerevisiae deletion strains, locus YNL175C, strain NOP13, stronger effect = lower value 0.995 | S. cerevisiae deletion strains, locus YNL183C, strain NPR1, stronger effect = lower value 0.948 | S. cerevisiae deletion strains, locus YNL197C, strain WHI3, stronger effect = lower value 1.02 | S. cerevisiae deletion strains, locus YNL209W, strain ssb2, stronger effect = lower value 0.986 | S. cerevisiae deletion strains, locus YNL224C, strain SQS1, stronger effect = lower value 1.01 | S. cerevisiae deletion strains, locus YNL233W, strain BNI4, stronger effect = lower value 1.01 | S. cerevisiae deletion strains, locus YNL248C, strain rpa49, stronger effect = lower value 0.978 | S. cerevisiae deletion strains, locus YNL250W, strain rad50, stronger effect = lower value 1.02 | S. cerevisiae deletion strains, locus YNL271C, strain bni1, stronger effect = lower value 1.01 | S. cerevisiae deletion strains, locus YNL298W, strain CLA4, stronger effect = lower value 1 | S. cerevisiae deletion strains, locus YNL307C, strain MCK1, stronger effect = lower value 1 | S. cerevisiae deletion strains, locus YNL322C, strain KRE1 (second series), stronger effect = lower value 0.953 | S. cerevisiae deletion strains, locus YNL322C, strain KRE1, stronger effect = lower value 1.01 and 1.02 | S. cerevisiae deletion strains, locus YNR049C, strain mso1, stronger effect = lower value 0.993 | S. cerevisiae deletion strains, locus YNR052C, strain pop2, stronger effect = lower value 1.01 | S. cerevisiae deletion strains, locus YOL006C, strain TOP1, stronger effect = lower value 1.06 | S. cerevisiae deletion strains, locus YOL012C, strain htz1 0.781 | S. cerevisiae deletion strains, locus YOL147C, strain pex11, stronger effect = lower value 1.01 | S. cerevisiae deletion strains, locus YOR001W, strain rrp6, stronger effect = lower value 0.986 | S. cerevisiae deletion strains, locus YOR061W, strain CKA2, stronger effect = lower value 1.01 | S. cerevisiae deletion strains, locus YOR069W, strain VPS5, stronger effect = lower value 1.01 | S. cerevisiae deletion strains, locus YOR070C, strain gyp1, stronger effect = lower value 1 | S. cerevisiae deletion strains, locus YOR080W, strain dia2, stronger effect = lower value 0.972 | S. cerevisiae deletion strains, locus YOR083W, strain WHI5 (second series), stronger effect = lower value 1 | S. cerevisiae deletion strains, locus YOR083W, strain WHI5, stronger effect = lower value 0.979 | S. cerevisiae deletion strains, locus YOR106W, strain vam3, stronger effect = lower value 0.977 | S. cerevisiae deletion strains, locus YOR136W, strain idh2, stronger effect = lower value 1.01 | S. cerevisiae deletion strains, locus YOR144C, strain elg1, stronger effect = lower value 1.01 | S. cerevisiae deletion strains, locus YOR184W, strain ser1, stronger effect = lower value 1.01 | S. cerevisiae deletion strains, locus YOR231W, strain MKK1, stronger effect = lower value 0.976 | S. cerevisiae deletion strains, locus YOR265W, strain rbl2, stronger effect = lower value 0.997 | S. cerevisiae deletion strains, locus YOR270C, strain vph1, stronger effect = lower value 0.986 | S. cerevisiae deletion strains, locus YOR290C, strain snf2, stronger effect = lower value 0.994 | S. cerevisiae deletion strains, locus YOR316C, strain cot1, stronger effect = lower value 1.01 | S. cerevisiae deletion strains, locus YPL051W, strain arl3, stronger effect = lower value 1 | S. cerevisiae deletion strains, locus YPL055C, strain LGE1, stronger effect = lower value 1.01 and 1.03 | S. cerevisiae deletion strains, locus YPL078C, strain atp4, stronger effect = lower value 0.979 | S. cerevisiae deletion strains, locus YPL106C, strain sse1, stronger effect = lower value 0.954 | S. cerevisiae deletion strains, locus YPL240C, strain hsp82, stronger effect = lower value 0.989 | S. cerevisiae deletion strains, locus YPL241C, strain CIN2, stronger effect = lower value 1.01 | S. cerevisiae deletion strains, locus YPL256C, strain CLN2, stronger effect = lower value 0.932 | S. cerevisiae deletion strains, locus YPR119W, strain clb2, stronger effect = lower value 1.02 | S. cerevisiae deletion strains, locus YPR141C, strain kar3, stronger effect = lower value 1.01 | S. cerevisiae deletion strains, locus YPR163C, strain tif3, stronger effect = lower value 1.01 | S. cerevisiae deletion strains, locus YPR167C, strain met16, stronger effect = lower value 1.01 | S. cerevisiae deletion strains, strain wtn01, stronger effect = lower value 1.01 | S. cerevisiae strains, strain wild type, stronger effect = lower value 1.01
